Rows were chosen to be rich in hits. Some 10% of all compounds tested hit in one or more screens of this group.
L3MBTL1 block – L3MBTL1 (human) inhibition; Q9Y468; AlphaScreen L3MBTL1–H3K9me1 peptide binding; Potency, µM (highest dose often 57.1 µM), without a hit: top-dose activity, negative = inhibition, actives largely listed as inhibitors; actives 0.66% (n = 230,000); AID 485360; note: % is set by controls: 0 for no effect and ±100 for the full control effect; nearly all actives have a fitted effect of over 60% in size
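AlphaScreen proximity signal between nickel-chelate acceptor and streptavidin donor beads (final 10 ug/mL) reports binding of 50 nM L3MBTL1 to 75 nM biotin-H3 K9me1 peptide; complex incubated with compounds 30 min at room temperature; cefsulodin titration as control.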
JMJD2A Tudor inh – blocks the human JMJD2A Tudor domain; O75164; AlphaScreen JMJD2A-Tudor / H3K4me3 peptide binding; Potency, µM (doses to about 114 µM), inactives show at the top dose activity change, negative = inhibition, actives largely listed as inhibitors; actives 4.4% (n = 390,000); AID 504339; note: % is set by controls: 0 for no effect and ±100 for the full control effect; nearly all actives have a fitted effect of over 50% in size
Target sequence (O75164 whole entry, looked up, the tested form may be a part): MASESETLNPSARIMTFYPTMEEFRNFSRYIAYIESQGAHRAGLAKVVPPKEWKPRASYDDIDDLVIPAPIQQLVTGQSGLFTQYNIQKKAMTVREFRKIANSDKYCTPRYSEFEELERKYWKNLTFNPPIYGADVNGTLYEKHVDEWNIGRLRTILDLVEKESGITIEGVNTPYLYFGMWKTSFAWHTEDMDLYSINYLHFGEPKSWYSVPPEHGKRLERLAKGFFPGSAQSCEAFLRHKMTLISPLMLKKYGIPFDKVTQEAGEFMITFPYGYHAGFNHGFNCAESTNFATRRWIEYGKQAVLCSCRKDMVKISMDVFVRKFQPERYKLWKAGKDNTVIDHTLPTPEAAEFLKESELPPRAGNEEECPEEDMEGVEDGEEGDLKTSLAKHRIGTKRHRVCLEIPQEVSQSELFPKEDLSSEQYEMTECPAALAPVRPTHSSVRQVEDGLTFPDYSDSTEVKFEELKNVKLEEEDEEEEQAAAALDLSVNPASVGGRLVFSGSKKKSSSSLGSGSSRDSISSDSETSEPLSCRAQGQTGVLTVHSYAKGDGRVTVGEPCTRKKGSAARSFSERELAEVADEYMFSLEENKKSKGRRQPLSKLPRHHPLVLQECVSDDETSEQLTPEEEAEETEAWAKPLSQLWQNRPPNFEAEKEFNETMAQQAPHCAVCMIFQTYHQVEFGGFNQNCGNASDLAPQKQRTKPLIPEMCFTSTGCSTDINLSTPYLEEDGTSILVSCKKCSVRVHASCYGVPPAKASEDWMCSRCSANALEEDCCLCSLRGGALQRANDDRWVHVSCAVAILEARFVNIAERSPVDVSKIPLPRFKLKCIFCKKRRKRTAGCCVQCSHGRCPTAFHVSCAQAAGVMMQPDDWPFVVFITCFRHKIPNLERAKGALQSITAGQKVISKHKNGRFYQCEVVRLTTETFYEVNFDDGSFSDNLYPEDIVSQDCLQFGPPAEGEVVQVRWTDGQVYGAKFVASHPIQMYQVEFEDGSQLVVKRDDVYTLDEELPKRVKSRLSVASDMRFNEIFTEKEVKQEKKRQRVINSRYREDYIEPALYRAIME
G9a block – blocks human histone lysine methyltransferase G9a; AID 504332; actives 8.8% (n = 350,000); Q96KQ7; G9a H3K9 monomethylation, AlphaScreen, 2 h; Potency, µM (titrated, usually from 102 µM), for inactives: at the top dose activity, negative = inhibition, actives largely listed as inhibitors; note: % is set by controls: 0 for no effect and ±100 for the full control effect; nearly all actives have a fitted effect of over 75% in size
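Quantitative HTS format: methyltransferase activity on a biotin-tagged H3K9 peptide is measured by AlphaScreen, using a rabbit anti-monomethyl-H3K9 antibody with streptavidin donor and anti-IgG acceptor beads. Final levels are 20 nM enzyme, 500 nM peptide, 20 uM SAM; 2 h RT.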
HP1b chromo inh – inhibitors of HP1-beta chromodomain binding to methylated histone tails; actives 0.56% (n = 390,000); AID 540317; Potency, µM (doses to about 114 µM), without a hit: at the highest dose activity change, negative = inhibition, hits mostly inhibitors; AlphaScreen HP1-beta / biotin-H3K9me3 peptide binding; note: nearly all actives have a fitted effect of over 70% in size
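AlphaScreen: HP1-beta (50 nM) preformed 30 min with biotin-H3(1-18)K9me3 peptide (50 nM) in PBS pH 7.4, 0.01% Tween-20. Compound added for 30 min at RT, then streptavidin donor/nickel chelate acceptor beads (10 ug/mL) for 30 min.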
BAZ2B inh – BAZ2B (human) inhibition; AlphaScreen BAZ2B-H3K14Ac peptide displacement; actives 4.4% (n = 360,000); Potency, µM (titrated, usually from 114 µM), inactives show at the top dose activity change, negative = inhibition, most hits filed as inhibitors; Q9UIF8; note: % is set by controls: 0 for no effect and ±100 for the full control effect; nearly all actives have a fitted effect of over 60% in size
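AlphaScreen displacement of biotin-H3(5-23)K14Ac peptide (50 nM final) from BAZ2B (50 nM final) in PBS pH 7.4, 0.01% Tween-20; complex preformed 30 min RT, then compounds (top 110 uM) 30 min RT, beads 20 min dark.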
GLS inhibitor – glutaminase GLS (human) inhibition; O94925; Potency, µM (series often up to 45.5 µM), without a hit: at the top dose activity change, negative = inhibition, most hits filed as inhibitors; GLS enzymatic activity, qHTS titration; actives 0.21% (n = 410,000); AID 624170; note: % is set by controls: 0 for no effect and ±100 for the full control effect
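hKGA; 45 mM KH2PO4 pH 8.2 + 0.02% Tween-20; cpd via pin tool; 1 mM Gln soln; GluOx/HRP/Amplex Red; RT 30 min; fluor. t0 & final.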
Active calls of the source: *; u = inconclusive; x = not tested or not shown; ! = a repeat was not active; [ ] = dose if it differs, or a comment. Calls come from the whole dose curve; as a rule, active = well fitted curve in the direction sought with a large enough effect; inconclusive = small, poorly fitted or top-dose-only effect, or another doubt; inactive = no such curve, though single readings can be large; an effect the other way counts as inactive or inconclusive. Potency is the fitted concentration of half-maximal effect.

SMILES	L3MBTL1 block	JMJD2A Tudor inh	G9a block	HP1b chromo inh	BAZ2B inh	GLS inhibitor
CNC(=S)N(C1=NCC(c2ccc([N+](=O)[O-])cc2)S1)c1ccccc1 (stereo not given)	x	u	35µM*	u	u	6%
CCOC(=O)c1cc(S(=O)(=O)N2CCN(c3ccc(C)cc3C)CC2)[nH]n1	x	u	4µM*	-2%[57 µM]	50µM*	13%
COc1cccc(NC(=O)C2CCN(S(=O)(=O)c3cccc4nonc34)CC2)c1	x	3%	-3%[59 µM]	7%	-1%	-1%
CCN(CC)S(=O)(=O)c1ccc2c(c1)N(CC(=O)N1CCN(c3cccc(Cl)c3)CC1)C(=O)CO2	x	-15%	-22%[59 µM]	25%	0%	-2%
COc1ccc(/C=C2/SC(=O)N(CC(O)Cn3c4ccccc4c4ccccc43)C2=O)cc1 (stereo not given)	-8%	79µM*	25%[59 µM]	-3%	-36%	4%
CCN(Cc1cc(=O)[nH]c2ccccc12)C(=O)c1ccc(C)cc1	6%	-11%	15%	17%[57 µM]	-3%	15%
CC(C)(C)c1cc(CN2CCCC(O)C2)c(O)c(C(C)(C)C)c1 (stereo not given)	x	u	u	9%	79µM*	4%
CN(C)c1ccc(CNc2nc(-c3ccco3)nn2C(=O)c2cccc([N+](=O)[O-])c2)cc1	x	45µM*	7.9µM*	u	35µM*	2%
CCCC(=O)N(c1ccc2oc(=O)sc2c1)S(=O)(=O)c1cccs1	-14%	-13%	40µM*	38%	-6%	11%
Cc1csc(N(C)C(=O)CSc2nnc(COc3cccc4ccccc34)o2)n1	-15%[11.4 µM]	-16%	10µM*	40%	-6%	-9%
CCOC(=O)CN1C(=O)S/C(=C/C=C/c2ccc(N(C)C)cc2)C1=O	-66%	16µM*	10µM*	13µM*	10µM*	7%
Cc1ccc(NC(=O)CN2CCN(Cc3ccccc3)CC2)c(Br)c1	-17%	7.1µM*	u	u	7%[0.457 µM]	-4%
COc1ccc(/C=C/C(=O)NC(=S)NNC(=O)c2c(-c3ccccc3)noc2C)cc1	7%	-11%	u	-9%	6%	10%
CC1(C)Cc2c(C#N)c(NC3CCCCC3)nc(-c3ccco3)c2CO1	6%	x	11µM*	x	5%	x
CCn1c(SCC(=O)N(C)CC(=O)Nc2ccc(OC)cc2)nnc1-c1ccco1	-2%	-6%	20µM*	34%	10%	3%
Cc1ccc(O)c(N=Nc2ccccc2)n1	x	u	11µM*!	-25%	x	18%
COc1ccc(C2C(C(C)=O)=C(O)C(=O)N2Cc2ccccc2)c(OC)c1 (stereo not given)	x	2%	50µM*	16%	-3%	7%
CCOC(=O)c1sc2cc([N+](=O)[O-])cc(SCC(C)C)c2c1N	x	40µM*	-34%[59 µM]	u	-9%	1%
CCOc1ccccc1-n1c(SCC(=O)Nc2ccccc2C(=O)O)nc2ccccc2c1=O	x	-1%	50µM*	24%	9%	24%
CCOc1cc(/C=C2\N=C(C)OC2=O)cc(Cl)c1OCC(=O)OC	x	-10%	x	-20%	x	-2%
COc1ccccc1CNC(=O)c1cc2c(=O)oc3ccc(C)cc3c2s1	x	-22%	2%[59 µM]	20%	-8%	0%
CCOc1ccc2nc(NC(=O)c3nc(SCc4ccccc4F)ncc3Cl)sc2c1	x	-6%	5%[59 µM]	40%	-3%	2%
COC(=O)c1scc(-c2ccc(C)cc2)c1S(=O)(=O)N1CCN(c2ccccc2F)CC1	x	2%	-8%[59 µM]	-17%	u	0%
CN(c1ccc(C(=O)Nc2ccccc2C(=O)N2CCOCC2)cc1)S(C)(=O)=O	8%	-4%	-3%[59 µM]	38%	-1%	-3%
O=C(Nc1cccc2ccccc12)N1CC=C(c2ccccc2)CC1	x	-17%	45µM*	16%	1%	9%
SMILES	L3MBTL1 block	JMJD2A Tudor inh	G9a block	HP1b chromo inh	BAZ2B inh	GLS inhibitor
CC(=O)N/C(=C\c1ccc(F)cc1)C(=O)NC(C(=O)O)C(C)C (stereo not given)	8%	-17%	56µM*	44%	-37%	4%
Cc1ccc2c(c1)c1c3n2CCN=C3CCC1	4%	-24%	18µM*	11%	x	3%
N#Cc1c2n(c3c(=O)[nH]cnc13)CCCC2	1%	-5%	-1%	15%	17%	0%
COc1ccc(-c2noc(N(c3ccc(F)c(Cl)c3)c3nc(-c4ccc(OC)c(OC)c4)no3)n2)cc1OC	x	-14%	11%[59 µM]	37%	-2%	4%
C=CCN1C=CC=C/C1=C1\SC(=S)N(C)C1=O	x	-17%	u	u	u	0%
Cc1c(C)n(Cc2ccccc2)c2ccc(C(=O)N3CCN(c4ccccc4F)CC3)cc12	x	u	u	28%	u	-4%
Cc1nn(C)c2c1c(C(F)(F)F)cc(=O)n2C(C)C(=O)N1CCN(c2ccccc2)CC1 (stereo not given)	x	-29%	-9%[59 µM]	54%	-12%	5%
O=C(O)c1cccc(NC(=S)NC(=O)c2ccc(-c3ccc(Cl)cc3)o2)c1	x	u	45µM*	-25%	u	-1%
COc1cc(OC)c(Nc2cc(C)nc3ncnn23)cc1Cl	x	-17%	11µM*	17%	-3%	18%
O=C(c1ccccc1)c1ccc(OCCCN2CCCCC2)cc1	x	7.9µM*	8.9µM*	-35%	32µM*	-9%
Cc1ccc(NC(=O)c2c(C)oc3ccc(O)c(CN4CCCCCC4)c23)c(C)c1	x	-33%	-30%[59 µM]	9%	-25%	27%
CC(=O)Nc1cccc(NC(=O)c2c(-c3ccccc3)c(-c3ccccc3)nn(C)c2=O)c1	x	-18%	-1%[59 µM]	21%	-10%	13%
Cn1cc([N+](=O)[O-])c(C(=O)Nc2cc(Oc3cccnc3)cc([N+](=O)[O-])c2)n1	-1%	-19%	45µM*	11%	u	8%
CSc1nn(Cc2ccc(Br)cc2)c(N(C(C)=O)C(C)=O)c1S(=O)(=O)c1ccccc1	x	2%	8%[59 µM]	32%	-1%	23%
CC(Oc1cccc(Cl)c1)C(=O)Nc1nc(-c2ccccn2)cs1 (stereo not given)	-11%	50µM*	32µM*	51%	56µM*	-4%
CN1/C(=C\C(=O)c2ccccc2Cl)c2ccccc2CC1(C)C	-28%	-2%[57.1 µM]	u	36%	u	10%
Cc1ccc(C)c(S(=O)(=O)N=Nc2c(O)[nH]c3ccccc23)c1	-4%	-15%	8.9µM*	27%	-27%	-18%
Clc1nccnc1N/N=C/c1ccc(Br)cc1	-4%	-20%	-31%	2%	u	12%
CCOc1ccc(NC(=O)c2c(C)oc3nc(C)nc(N4CCOCC4)c23)cc1	x	-2%	-20%[59 µM]	28%	6%[57.1 µM]	5%
COc1ccc2c(c1)[nH]c1c(N3CCN(Cc4ccc5c(c4)OCO5)CC3)ncnc12	-12%	u	x	-27%	45µM*	5%
